# Data reported in PubChem BioAssay AID2796 (The Scripps Research Institute Molecular Screening Center, 2010).
# The whole screen tested about 320,000 compounds, of which about 8,000 (2.5%) were called active. This excerpt belongs to a sample that is enriched for actives. Unmarked numbers belong to inactive results. Cut-off read from the data, not from the text of the source: active = activation above about 47%; inactive = the rest.
# Molecular target: Aryl hydrocarbon receptor (Homo sapiens) (UniProt P35869)
# Sequence (P35869 whole entry, looked up): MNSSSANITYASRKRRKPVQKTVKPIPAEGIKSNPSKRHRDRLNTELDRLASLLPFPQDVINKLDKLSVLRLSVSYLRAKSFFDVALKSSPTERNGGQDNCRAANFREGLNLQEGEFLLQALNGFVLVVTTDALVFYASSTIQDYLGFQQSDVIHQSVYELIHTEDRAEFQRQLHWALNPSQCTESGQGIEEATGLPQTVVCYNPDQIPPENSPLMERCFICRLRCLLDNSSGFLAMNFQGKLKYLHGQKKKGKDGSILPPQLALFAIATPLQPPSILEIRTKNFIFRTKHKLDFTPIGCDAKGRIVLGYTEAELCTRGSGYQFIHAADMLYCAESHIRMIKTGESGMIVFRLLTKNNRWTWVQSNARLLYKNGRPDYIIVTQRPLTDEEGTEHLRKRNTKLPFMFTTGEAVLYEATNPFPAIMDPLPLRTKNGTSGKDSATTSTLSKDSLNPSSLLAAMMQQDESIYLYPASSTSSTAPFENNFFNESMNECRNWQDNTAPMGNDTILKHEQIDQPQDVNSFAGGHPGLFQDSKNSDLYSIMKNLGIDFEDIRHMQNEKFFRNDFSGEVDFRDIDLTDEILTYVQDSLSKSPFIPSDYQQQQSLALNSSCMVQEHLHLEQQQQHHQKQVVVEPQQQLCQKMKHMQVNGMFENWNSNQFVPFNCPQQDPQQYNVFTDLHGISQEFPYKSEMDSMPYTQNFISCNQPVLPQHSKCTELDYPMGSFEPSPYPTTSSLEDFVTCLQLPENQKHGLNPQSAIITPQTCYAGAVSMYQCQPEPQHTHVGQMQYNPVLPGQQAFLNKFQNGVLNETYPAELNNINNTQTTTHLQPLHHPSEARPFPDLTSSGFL
# Assay: AHR activators, primary screen, cell-based, luminescence, luciferase reporter, human (AID 2796);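 note: 0% = vehicle wells and 100% = reference agonist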
# Details: AHR-responsive luciferase reporter cells, at 5 µM, stronger effect = higher value
row,SMILES,activation
1,O=C(COc1ccc(Br)cc1F)NCC1(N2CCCCC2)CCCCC1,-0.81%
2,CC(=O)N1CSCC1C(=O)O (centres undefined),0.15%
3,Cc1cccc2nc(CSc3nc4[nH]ncc4c(=O)n3-c3cccc(Cl)c3)cc(=O)n12,2.86%
4,COc1ccccc1NC(=O)Nc1nnc(Cc2ccc(F)cc2)s1,59.8% (active)
5,CCOC(=O)c1nnn(-c2nonc2-n2cccc2)c1CN1CCC(C(=O)OCC)CC1,0.56%
6,Fc1ccccc1-c1cc2cc3c(cc2cn1)OCO3,77.2% (active)
7,Cc1ccc(F)cc1NC(=O)N1CCCN(c2ccc(C(F)(F)F)cn2)CC1,-3.14%
8,COc1nc(NCc2ccc(Cl)cc2)nc(OC)n1,-1.92%
9,CC(NC(=O)Nc1ccc2c(c1)OCO2)c1ccncc1 (centres undefined),29.5%
10,O=C(COC(=O)c1cccc(Cl)c1)NC1CCCCCCC1,0.68%
11,COc1cc2nc(Cl)nc(NCCO)c2cc1OC,-0.57%
12,Cc1ccc(N2C(=O)C(NC(=O)c3c(F)cccc3F)(C(F)(F)F)C3=C2CC(C)(C)CC3=O)cc1 (centres undefined),2.49%
13,CCOc1cccc(C(=O)Nc2nnc(-c3cccs3)s2)c1,37.1%
14,CC(Sc1nnc(COc2ccccc2)n1-c1ccccc1)C(=O)O (centres undefined),-2.4%
15,O=C(Nc1ccc(N2CCCCC2)cc1)c1cc(S(=O)(=O)N2CCOCC2)ccc1F,0.49%
16,Cc1ccc(NC(=O)c2cc([N+](=O)[O-])ccc2Cl)c(O)c1,49% (active)
17,COc1ccc(CCNC(=O)CN2C(=O)CCSc3ccccc32)c(OC)c1,-0.88%
18,O=C(c1ccc(Cl)c([N+](=O)[O-])c1)N1CCN(c2ccccc2)CC1,2.09%
19,Cc1ccc2nc(/C(C#N)=C\c3ccc(OC(=O)c4cccs4)cc3)[nH]c2c1,80.8% (active)
20,Cc1cc(Cl)ccc1OCCCC(=O)Nc1cccc(-n2cnnn2)c1,2.58%

row,SMILES,activation
1,Cc1ccc(NC2CCCN(C(=O)CCc3cn[nH]c3)C2)cc1C (centres undefined),11.1%
2,Cc1ccc(NC(=O)NNC(=O)c2sccc2-n2cccc2)cc1,85.8% (active)
3,C/C(=N\Nc1nc2ccccc2[nH]1)c1cccs1,43.1%
4,CCCCn1nc(C(=O)Nc2ccc(S(=O)(=O)Nc3ncccn3)cc2)c2ccccc2c1=O,2.56%
5,COC(=O)c1c(NC(C)=O)sc(C(=O)Nc2ccccc2OC)c1C,47.1% (active)
6,Cc1cc(C)c(S(=O)(=O)c2ccccc2)c(OC(=O)c2c(F)cccc2Cl)n1,-0.47%
7,CCOC(=O)C1CCN(Cc2nnc(-c3cccc(Br)c3)o2)CC1,1.14%
8,NS(=O)(=O)c1ccc(N=Cc2ccc(Br)s2)cc1,3.54%
9,O=C(Cc1cccs1)Nc1ccc([N+](=O)[O-])cc1,0.97%
10,COc1ccc(Cl)cc1C(=O)Nc1ccc(N(C)C(C)=O)cc1,81.3% (active)
11,O=C(Nc1ccc(F)cc1)c1cc2c(s1)CCCC2,55.3% (active)
12,COc1cccc(OC)c1C(=O)Nc1ccc(Cc2ccncc2)cc1,15.6%
13,CCOC(=O)c1cc(S(=O)(=O)NCCc2ccc(OC)c(OC)c2)cn1C,1.77%
14,O=C(CN1C(=O)NC(Cc2c[nH]c3ccccc23)C1=O)Nc1ccccc1C(F)(F)F (centres undefined),-0.64%
15,COc1cc(NC(=O)C2CCN(c3cnccn3)CC2)cc(OC)c1,5.78%
16,O=C(Nc1ccc2sc3ccccc3c(=O)c2c1)c1ccccc1Cl,49.1% (active)
17,NS(=O)(=O)c1ccc2nc(NC(=O)CS(=O)(=O)c3ccc(F)cc3)sc2c1,8.79%
18,C=CCN(c1ccccc1C(=O)NCC(=O)OCC)S(=O)(=O)c1ccc(C)cc1,-1.83%
19,COc1cccc2sc(NNC(=O)c3nc4ccccc4s3)nc12,86.3% (active)
20,COC(C[C@@H]1O[C@@H]1C(=O)[C@H](C)OCc1ccccc1)OC,-0.2%

row,SMILES,activation
1,COc1ccc(CCNc2cc(C)nc3c(-c4ccc(Cl)cc4)c(C)nn23)cc1OC,31.2%
2,C=CCN1C(=O)C2(OCCCO2)c2cccc(Cl)c21,-2.96%
3,O=C(Nc1cccc(-n2cnnn2)c1)c1cccnc1,4.54%
4,CC(=O)Nc1ccc(C(=O)Nc2nc(-c3cc(C)n(Cc4ccccc4)c3C)cs2)cc1,2.48%
5,N#Cc1ccccc1NC(=O)c1cccc(COc2ccc(Cl)cc2Cl)c1,-4.79%
6,O=C(O)CSc1c2c(nc3cc(C(=O)Nc4cccc(C(F)(F)F)c4)ccc13)CCCC2,-2.1%
7,O=c1[nH]c(/C=C/c2cccc(Br)c2)nc2ccccc12,22.6%
8,O=C(COc1ccc([N+](=O)[O-])cc1)Nc1cccc(C(=O)Nc2ccccc2C(=O)O)c1,-3.04%
9,COc1ccc(C2Nc3ccccc3C(=O)N2c2ccc(F)cc2)cc1Cn1nnc2ccccc21 (centres undefined),4.17%
10,Clc1ccc(Cc2nnc(-c3cccs3)o2)cc1,-4.17%
11,Cc1ccc(S(=O)(=O)CCC(=O)OCC(=O)NCCc2ccc(S(N)(=O)=O)cc2)cc1,-0.33%
12,COc1cc(OC)cc(C(=O)NCC(=O)N2CCCCCCC2)c1,17.3%
13,COc1ccc2[nH]c(=O)c(CN(CC3CCCO3)C(=O)Nc3ccccc3)cc2c1 (centres undefined),0.61%
14,COc1ccc(CN2CCC(n3nccc3NC(=O)CCCc3ccccc3)CC2)cc1C,-8.72%
15,O=C(NCCCn1ccnc1)c1cc2c(s1)CCCC2,46.3%
16,COc1ccc(S(=O)(=O)N2CCC(C(=O)N3CCCC3)CC2)cc1C,-0.5%
17,CCOC(=O)C1(S(=O)(=O)c2ccc(Cl)cc2)CCN(Cc2ccccc2)CC1,0.91%
18,Cc1cc([N+](=O)[O-])c(NC2CCCCC2)c([N+](=O)[O-])c1,-4%
19,O=C(NC1CCCC1)C(=O)c1c[nH]c2ccccc12,-1.15%
